According to publication PMC5540273 (PLoS ONE, 2017):

How the values were obtained:
Conditions in all cases: concentration: 1 μM, replicates: in singlicate; n = 1
[1] = tested on: ALK
[2] = tested on: T1, AMPK-alpha1
T1 construct: gene PRKAA1

[3] = tested on: T2, AMPK-alpha2
T2 construct: gene PRKAA2

[4] = tested on: ANKK1
[5] = tested on: T3, ARK5
T3 construct: gene NUAK1

[6] = tested on: T4, ASK1
T4 construct: gene MAP3K5

[7] = tested on: T5, ASK2
T5 construct: gene MAP3K6

[8] = tested on: AURKA
[9] = tested on: AURKB
[10] = tested on: AURKC
[11] = tested on: AXL
[12] = tested on: T6, BIKE
T6 construct: gene BMP2K

[13] = tested on: BLK
[14] = tested on: BMPR1A
[15] = tested on: BMPR1B
[16] = tested on: BMPR2
[17] = tested on: BMX
[18] = tested on: BRAF
[19] = tested on: T7, BRK
T7 construct: gene PTK6

[20] = tested on: BRSK1
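Note: KINOMEscan kinase panel screen.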

SMILES	%Inh [1]	%Inh [2]	%Inh [3]	%Inh [4]	%Inh [5]	%Inh [6]	%Inh [7]	%Inh [8]	%Inh [9]	%Inh [10]	%Inh [11]	%Inh [12]	%Inh [13]	%Inh [14]	%Inh [15]	%Inh [16]	%Inh [17]	%Inh [18]	%Inh [19]	%Inh [20]
O=C(Nc1n[nH]c2nc(-c3ccccc3)c(Br)cc12)C1CC1 [SB-708998]	1%	12%	18%	14%	0%	0%	0%	7%	4%	36%	0%	28%	8%	16%	0%	0%	7%	31%	0%	60%
Cc1ccc(Oc2ccc(Nc3ncnc4cc[nH]c34)cc2C)cn1	7%	0%	14%	5%	0%	0%	0%	20%	0%	10%	25%	4%	0%	34%	1%	13%	20%	0%	0%	10%
COc1cc2ncn(-c3cc(OCc4ccc(S(C)(=O)=O)cc4)c(C(N)=O)s3)c2cc1OC [GW869979]	26%	0%	0%	20%	0%	18%	37%	0%	0%	0%	31%	0%	46%	11%	30%	8%	6%	6%	0%	4%
O=C1NC(=O)C(c2ccccc2)=C1Nc1cccc(O)c1 [SB-390534]	0%	0%	0%	0%	0%	0%	4%	12%	35%	0%	27%	4%	6%	2%	0%	10%	15%	0%	0%	2%
COc1cc(Nc2nccc(N3CCC(NC(=O)C4COc5ccccc5O4)C3)n2)cc(OC)c1OC (stereo not drawn) [GSK1379761]	18%	11%	0%	24%	2%	0%	5%	51%	72%	75%	17%	57%	16%	0%	0%	26%	16%	0%	2%	9%
CCC(=O)c1c(-c2ccccc2)c2cc(Cl)ccc2c(=O)n1Cc1cc(S(C)(=O)=O)n(CC(N)=O)n1	0%	0%	0%	0%	0%	0%	0%	0%	0%	0%	2%	0%	5%	0%	0%	0%	16%	0%	0%	0%
Cc1cccc(-c2nc(Nc3ccc4c(cnn4C)c3)c3ccccc3n2)n1 [GW876731]	0%	0%	17%	16%	5%	0%	10%	24%	6%	0%	25%	0%	0%	1%	0%	1%	7%	0%	0%	0%
COc1ccc(-n2cnc3c(N)ncnc32)cc1 [SKF-97236]	0%	16%	20%	17%	0%	0%	0%	0%	16%	63%	22%	55%	16%	34%	0%	0%	0%	5%	0%	2%
O=C(Nc1ccc2c(c1)OCO2)NC1CCN(c2ccnc(NCc3ccc(F)cc3)n2)CC1 [GSK1379859]	9%	0%	0%	0%	6%	0%	0%	11%	0%	24%	2%	7%	43%	0%	0%	0%	3%	0%	4%	0%
CN1C(=O)C(Nc2cc(Cl)c(O)c(Cl)c2)=C(c2ccc(Cl)cc2)C1=O [SB-404321]	48%	0%	0%	0%	0%	0%	0%	0%	14%	0%	27%	0%	0%	0%	0%	1%	13%	0%	0%	0%
CCc1nc(-c2cccc(C)c2)c(-c2ccncc2)s1	0%	0%	0%	0%	17%	0%	0%	0%	13%	0%	0%	3%	0%	0%	0%	0%	0%	50%	7%	0%
Cc1nn2c(=O)cc(N3CCOCC3)nc2n1Cc1cccc(Cl)c1Cl [GSK2342769]	29%	0%	2%	0%	20%	5%	7%	0%	3%	0%	4%	2%	18%	0%	0%	4%	12%	7%	1%	0%
Cc1nc(N(C)[C@H]2CN(C(=O)CC#N)CC[C@H]2C)c2cc[nH]c2n1	0%	0%	0%	0%	0%	0%	0%	0%	0%	0%	9%	0%	18%	0%	10%	8%	0%	0%	0%	0%
Nc1n[nH]c2ncc(-c3ccccc3)cc12 [SB-517081]	38%	0%	0%	28%	2%	0%	0%	21%	64%	27%	0%	17%	13%	2%	0%	34%	0%	0%	24%	0%
CCc1ccc(-c2ccc3c(c2)-c2nn(C)cc2S(=O)(=O)N3C)cc1	10%	0%	9%	0%	13%	0%	0%	0%	6%	0%	8%	0%	0%	0%	0%	0%	0%	32%	0%	0%
CN(C)c1cc(-c2ccc3c(N)n[nH]c3c2)nc(N)n1 [GSK2219329]	0%	0%	11%	10%	0%	0%	0%	0%	10%	9%	0%	32%	2%	0%	0%	0%	13%	0%	0%	0%
O=C(NCc1cccs1)c1cc(C(=O)c2c(Cl)cccc2Cl)c[nH]1 [GW823670]	0%	8%	0%	0%	0%	19%	0%	0%	9%	1%	0%	19%	28%	7%	0%	15%	0%	0%	0%	0%
O=C(Nc1n[nH]c2nc(-c3ccccc3)c(Cl)cc12)C1CC1 [SB-734909]	15%	0%	10%	19%	1%	0%	21%	28%	33%	25%	0%	21%	0%	9%	27%	0%	1%	62%	0%	70%
COc1ccc(-c2coc3ccc(-c4nnc(SCc5cccc(C#N)c5)o4)cc23)cc1	0%	7%	0%	19%	16%	9%	6%	22%	12%	0%	21%	0%	0%	14%	17%	18%	28%	0%	10%	0%
COc1cc2ncn(-c3cc(OCCCc4ccccc4)c(C(N)=O)s3)c2cc1OC [GSK205189]	0%	28%	0%	0%	0%	0%	0%	0%	18%	45%	13%	36%	12%	0%	0%	0%	11%	0%	1%	1%
COc1cccc(C2=C(N(C)c3ccccc3)C(=O)NC2=O)c1 [SB-334865]	24%	6%	13%	0%	1%	18%	0%	11%	32%	0%	0%	0%	0%	0%	0%	0%	0%	0%	15%	0%
